Source: PMC7819943, “Rice protein-binding microarrays: a tool to detect cis-acting elements near promoter regions in rice”
Over roughly 35,000 sequences, “fluorescence intensity (a.u.)” has its median near 10,000; the highest 2% begin near 52,000. Many of the other results were omitted from the sample, so the highest values are more common in it than they were.

Each sequence was assayed against T1, OsWOX13 (Oryza sativa, UniProt Q5QMM3 1-267) (assay: protein-binding microarray (RPBM); PBS, 2% BSA, 51.3 ng/ul salmon testes DNA, 50 uM zinc acetate, 200 nM TF, 25 C, 1 h; high values mean tight binding). Details: protein: recombinant; tags: N-terminal polyhistidine and DsRed monomer fusion (pET32a); label: CyDye5-dUTP incorporated in the synthesized complementary strand; 3' TTTTT single-stranded linker to array surface; dsDNA, one strand shown.
T1 sequence: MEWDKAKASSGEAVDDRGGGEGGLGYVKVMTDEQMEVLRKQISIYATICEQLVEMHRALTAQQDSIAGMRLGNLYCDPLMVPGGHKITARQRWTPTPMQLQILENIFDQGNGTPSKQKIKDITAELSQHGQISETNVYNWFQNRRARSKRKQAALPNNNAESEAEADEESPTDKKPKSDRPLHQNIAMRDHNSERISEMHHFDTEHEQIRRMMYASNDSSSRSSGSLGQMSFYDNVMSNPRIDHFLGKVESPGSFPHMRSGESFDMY
In short: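 Ni–NTA purification followed expression in E. coli BL21-CodonPlus of transcription factors fused N-terminally to a polyhistidine tag and DsRed. At 200 nM in PBS with 2% BSA, salmon testes DNA and 50 µM zinc acetate, the protein was incubated for 1 h at 25 °C with a custom Agilent array that had been primer-extended with Cy5-dUTP and blocked with 2% BSA. After washing, the array was read on an Axon 4000B scanner. The binding signal is per-feature fluorescence intensity in arbitrary units.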
For “GAACTAATCACAAATTTCCACCATACAATGCCGCTGTACTCGGAGTCACCTAGTGCAG”, the binding signal was 13300 fluorescence intensity (a.u.).
For “AATTTACGATTGATTATTCATTCAGTGAGGCGCATGCGGTCGGAGTCACCTAGTGCAG”, the binding signal was 32700 fluorescence intensity (a.u.).
In the case of “TACAATCACATTCAATTTGAAAAGAGAAGATGGCTCTTGGCGGAGTCACCTAGTGCAG”, the binding signal is reported as 9800 fluorescence intensity (a.u.).
With “ATGCAGTAATTAATCAATTAACTAATTAACTCACCCCATGCGGAGTCACCTAGTGCAG” the binding signal was 47800 fluorescence intensity (a.u.).
In the case of “GTCATGTGATTGATGATTCAGCATCCCTTGAGGCTCAGTGCGGAGTCACCTAGTGCAG”, the binding signal is reported as 53600 fluorescence intensity (a.u.).
“TCACATTCTTGCATGATTGAACACTCCCTTTCATCCCTCACGGAGTCACCTAGTGCAG” was tested, and the binding signal was 18900 fluorescence intensity (a.u.).
For “CATCAATCATGATTGAAGATGATTCAAGGTTGAGAGGACCCGGAGTCACCTAGTGCAG”, the binding signal was 53900 fluorescence intensity (a.u.).
For “GACTAACACCCTAGACTGATTAATCAAAGCATTGTGCATGCGGAGTCACCTAGTGCAG”, the binding signal was 16800 fluorescence intensity (a.u.).
For “CTGATTAACTCTTCAATCAAATCCCTAACTTGAGTGCATGCGGAGTCACCTAGTGCAG”, the binding signal was 57200 fluorescence intensity (a.u.).
“CTTGATGATTAATCAATTCAATCTTGGCTGTCATGAGAGGCGGAGTCACCTAGTGCAG” was tested, and the binding signal was 62000 fluorescence intensity (a.u.).
For “GAGGCCAATCAGGTTGATGATGAAGAGGATGATTTCAGCGCGGAGTCACCTAGTGCAG”, the binding signal was 18200 fluorescence intensity (a.u.).
For “AAATGAGATGACAATGATGATGATGATGGTTTCATCACCCCGGAGTCACCTAGTGCAG”, the binding signal was 4620 fluorescence intensity (a.u.).
In the case of “TGCCTTTGATTAATGTCATGATGTCACATGCTGAGATTCACGGAGTCACCTAGTGCAG”, the binding signal is reported as 11900 fluorescence intensity (a.u.).
In the case of “ATTTAGACAGGTTCCAACCTCCTTGATAACAGTTAAAACCCGGAGTCACCTAGTGCAG”, the binding signal is reported as 7950 fluorescence intensity (a.u.).
“TTTTAGGTTAATTACTTCTATTGGTCAACTCAATATGCAGCGGAGTCACCTAGTGCAG” was tested, and the binding signal was 5660 fluorescence intensity (a.u.).
For “TGACTCTTATTTAACGACTGATTGTTGTCAAGATAATGAACGGAGTCACCTAGTGCAG”, the binding signal was 3770 fluorescence intensity (a.u.).
With “CGTACAATATTAATTAAAGTGTTTAAGAAACAGAGACTAGCGGAGTCACCTAGTGCAG” the binding signal was 3740 fluorescence intensity (a.u.).
For “AAGGAAAATTAATAGCATACAGGCATGCATTTACGTACTTCGGAGTCACCTAGTGCAG”, the binding signal was 5500 fluorescence intensity (a.u.).
For “CCATGTGATTGACGATGCTCTTATTAACTTCTAACTTGACCGGAGTCACCTAGTGCAG”, the binding signal was 47000 fluorescence intensity (a.u.).
In the case of “GCTGACGTAGATAATCTTATGCTTTCAAATTTTACGATAGCGGAGTCACCTAGTGCAG”, the binding signal is reported as 5670 fluorescence intensity (a.u.).
“ACTTTCTGTCAATTAGCCATTAGGTCAGTAGCCCAAAGTCCGGAGTCACCTAGTGCAG” was tested, and the binding signal was 24300 fluorescence intensity (a.u.).
With “CTGATGATTAGATTTATCATGCTTCCGCGCTTCAAAAGGGCGGAGTCACCTAGTGCAG” the binding signal was 53400 fluorescence intensity (a.u.).
“TTCATGATATCAATTTATGAGCATCAAAAGATTACCATGCCGGAGTCACCTAGTGCAG” was tested, and the binding signal was 6980 fluorescence intensity (a.u.).
“TCTGCTTAAAAGGATGATTAAATTTTAGATTAAAGTGGCGCGGAGTCACCTAGTGCAG” was tested, and the binding signal was 10200 fluorescence intensity (a.u.).
For “TCAGATTAGTTGACTAGCAAGCTACTCCTAGTACAGGTTACGGAGTCACCTAGTGCAG”, the binding signal was 6290 fluorescence intensity (a.u.).
With “TAATTATTGACTAATATATTAATTAATATAATGTAATTTACGGAGTCACCTAGTGCAG” the binding signal was 22700 fluorescence intensity (a.u.).
For “TGTTTATAACTGTAATGACATATAAGCACCACATAGGGGCCGGAGTCACCTAGTGCAG”, the binding signal was 5560 fluorescence intensity (a.u.).
With “CTAATTAATTTGTTCCCTTAATTGGCACTTTGAATCTAAGCGGAGTCACCTAGTGCAG” the binding signal was 58300 fluorescence intensity (a.u.).
With “CAGCCCTTAATTGAATTTGGCCCAGCTAGTTCCCGGGCCCCGGAGTCACCTAGTGCAG” the binding signal was 30600 fluorescence intensity (a.u.).
For “ATGTGTAAATTGAATTAATGGAGTTGGTTGTGAAATCGTTCGGAGTCACCTAGTGCAG”, the binding signal was 25300 fluorescence intensity (a.u.).
“AGTTTTCTGTTCAATGATTTGGTTGAATCAAATTGTTCCTCGGAGTCACCTAGTGCAG” was tested, and the binding signal was 4400 fluorescence intensity (a.u.).
“CCTTTTAATTGAAAAGCTCCTTATTGGCTTCCCACCTAAGCGGAGTCACCTAGTGCAG” was tested, and the binding signal was 46900 fluorescence intensity (a.u.).
In the case of “GATTAATCCAATTGACTTTGATGAGGATGTGCCACTATTTCGGAGTCACCTAGTGCAG”, the binding signal is reported as 6820 fluorescence intensity (a.u.).
With “TTGTAAATGACTGATTTGGATGTGAATTAATCGTTGTTGTCGGAGTCACCTAGTGCAG” the binding signal was 28400 fluorescence intensity (a.u.).
For “GGTGATTTGATTCAAATTCAATCCGATCCTTTGTTGGTTTCGGAGTCACCTAGTGCAG”, the binding signal was 53400 fluorescence intensity (a.u.).
With “GTATTGTGATTTGTGAATCAGTGAATATGTGAATGTGATTCGGAGTCACCTAGTGCAG” the binding signal was 13200 fluorescence intensity (a.u.).
For “ATAAATGATTGGAGGATTTGTTGTGACTTTTCCACAATGTCGGAGTCACCTAGTGCAG”, the binding signal was 58200 fluorescence intensity (a.u.).
With “ACAATTTGATTGCTTCCTTTCAACATTGTGGTTGGTGATCCGGAGTCACCTAGTGCAG” the binding signal was 30500 fluorescence intensity (a.u.).
“GTTGATTGGGTAAATCATATGATCGTAATGTATTGTGAATCGGAGTCACCTAGTGCAG” was tested, and the binding signal was 64600 fluorescence intensity (a.u.).
For “GACTGGGAGGATGAGGGGTGGGTGGGTGTGGCTGCTTCTGCGGAGTCACCTAGTGCAG”, the binding signal was 4110 fluorescence intensity (a.u.).
“CGATCTAATTGTGAATCCTCTACCCTAGAGGACCTCCTATCGGAGTCACCTAGTGCAG” was tested, and the binding signal was 4020 fluorescence intensity (a.u.).
In the case of “AGTTTTAGCCTAAATTGGGTAAATTATATTTTAACCGTAACGGAGTCACCTAGTGCAG”, the binding signal is reported as 11600 fluorescence intensity (a.u.).
“TCAGTAACATTATTGGTTAAATTTTAAATTTTGAATAGGCCGGAGTCACCTAGTGCAG” was tested, and the binding signal was 5870 fluorescence intensity (a.u.).
“AATTGTTTGATTGAAATTAATGTACTCTTGAATGGATAAACGGAGTCACCTAGTGCAG” was tested, and the binding signal was 32600 fluorescence intensity (a.u.).
In the case of “GCTGACTAATTATGTAACAGGGGTCAAACAAGTAGGTGGACGGAGTCACCTAGTGCAG”, the binding signal is reported as 20400 fluorescence intensity (a.u.).
“GGTAGAAATAAGGATTGATTGAGATTCACCTACCTTTTCTCGGAGTCACCTAGTGCAG” was tested, and the binding signal was 37500 fluorescence intensity (a.u.).
In the case of “TCCACCGCGACATGTGATTGGAGGTAAGAGCATGTGAACCCGGAGTCACCTAGTGCAG”, the binding signal is reported as 5650 fluorescence intensity (a.u.).
In the case of “AAATGTGATTTTGTAATTTCCCCTTTGAATTTTCATCAAACGGAGTCACCTAGTGCAG”, the binding signal is reported as 8970 fluorescence intensity (a.u.).
“GCAGAAATGATTGCACTTCAATTATTGAGTAAAACAGATTCGGAGTCACCTAGTGCAG” was tested, and the binding signal was 30000 fluorescence intensity (a.u.).
For “ATTGATTTGAATTCCAAATTTGTAATGATGTTGATCACCTCGGAGTCACCTAGTGCAG”, the binding signal was 39400 fluorescence intensity (a.u.).
In the case of “GAGATTGATTGCATATCAGAAGTAAATGATTTCAACAGATCGGAGTCACCTAGTGCAG”, the binding signal is reported as 54400 fluorescence intensity (a.u.).
“CTTTGTAATTGGAGTCAATCAAATTGAATGATTTCCCTTTCGGAGTCACCTAGTGCAG” was tested, and the binding signal was 58900 fluorescence intensity (a.u.).
“GCTCCTGATTTGCCTGATCAGATCAACAGATTAGCATGATCGGAGTCACCTAGTGCAG” was tested, and the binding signal was 23600 fluorescence intensity (a.u.).
For “GATAGATAGATAGATACATACACACAAACATAAGTAGCTACGGAGTCACCTAGTGCAG”, the binding signal was 19100 fluorescence intensity (a.u.).
